In PubChem BioAssay (NCATS):
Values joined by “and” are separate entries in the source; they are usually repeats but may differ in a detail not shown here. Equal values may be shown once. Records with an inconclusive call do not appear. A number with no mark means an inactive call. Active and inactive are the calls of the source. The call rests on the fitted dose curve; in most records, active means well fitted curve in the direction sought with a large enough effect; inconclusive means small, poorly fitted or top-dose-only effect, or another doubt; inactive means no such curve, though single readings can be large or run the other way. Where a SMILES comes first, the peptide text is derived from it. Bridges are numbered along the chain shown (N, C = ends). [ ]: non-standard residue; d: D form. The star is where a group is joined. Dab(CH2SO3H) = N[C@@H](CCNCS(=O)(=O)O)C(=O)O; X3 = CC[C@@H](C)CCCCC(=O)*; Dab = NCC[C@H](N)C(=O)O
On the % scale 0 is the no-effect control and ±100 the full control effect; potency means the concentration at half of the fitted maximal effect.

Test: qHTS Assay for Identifying Gametocytocidal Compounds (AID 743244);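 on max response: actives lower the fluorescent signal which means gametocytes are killed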
Settings: P. falciparum 3D7 stage III-V gametocytes, alamarBlue, 72 h; max response: hits give low values
Outline: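 Fluorescence at Ex 525/Em 598 nm, recorded 24 h after alamarBlue addition, reports residual metabolic activity of 3D7 gametocytes (stages III–V) following 72 h compound exposure at 37 °C, 5% CO2.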
With `OC[C@H]1O[C@@H](n2cnc3c2NC=NC[C@H]3O)C[C@@H]1O` the max response was -6.17%. In the case of `CCC1OC(=O)C[C@@H](O)[C@H](C)[C@@H](O[C@@H]2O[C@H](C)C[C@H](N(C)C)[C@H]2O)[C@@H](CC=O)C[C@@H](C)C(=O)/C=C/[C@]2(C)OC2C1C` (stereo partly specified), the Potency is reported as 10 µM (active). Molecule `CC[N+](C)(C)Cc1ccccc1Br` has a max response of 2.98%. Molecule `Cc1cn([C@H]2C[C@H](O)[C@@H](CO)O2)c(=O)[nH]c1=O` has a max response of 5.37%. For `CCC[C@@H]1C[C@@H](C(=O)N[C@@H]([C@H]2O[C@H](SC)[C@H](OP(=O)(O)O)[C@@H](O)[C@H]2O)[C@H](C)Cl)N(C)C1`, the max response was 4.72% and 1.78%. In the case of `C=C1CC[C@@H]2[C@](C)(CO)[C@H](O)CC[C@@]2(C)[C@@H]1C/C=C1/C(=O)OC[C@H]1O`, the Potency is reported as 20 µM (active). `O=C(O)c1cc(O)c2c(c1)[O][Bi][O]2` showed a max response of 17.6%. Molecule `CC[C@H]1OC(=O)C[C@@H](O)[C@H](C)[C@@H](O[C@@H]2O[C@H](C)[C@@H](O)[C@H](N(C)C)[C@H]2O)[C@@H](CCN2C[C@H](C)C[C@H](C)C2)C[C@@H](C)C(=O)/C=C/C(C)=C/[C@@H]1CO[C@@H]1O[C@H](C)[C@@H](O)[C@@H](OC)[C@H]1OC` has a max response of -0.81%. `CCCCC(=O)N(Cc1ccc(-c2ccccc2-c2nn[nH]n2)cc1)[C@@H](C(=O)O)C(C)C` gave a max response of -5.58%. `CO[C@H]1C[C@H](O[C@H]2[C@H](C)[C@@H](O[C@@H]3O[C@H](C)C[C@H](N(C)C)[C@H]3OC(C)=O)[C@@H](C)C[C@]3(CO3)C(=O)[C@H](C)[C@@H](OC(C)=O)[C@@H](C)[C@@H](C)OC(=O)[C@@H]2C)O[C@@H](C)[C@@H]1OC(C)=O` gave a max response of 7.91%. `CC[C@@H](C)CCCCC(=O)N[C@@H](CCNCS(=O)(=O)O)C(=O)N[C@H](C(=O)N[C@@H](CCNCS(=O)(=O)O)C(=O)N[C@H]1CCNC(=O)[C@H]([C@@H](C)O)NC(=O)[C@H](CCNCS(=O)(=O)O)NC(=O)[C@H](CCNCS(=O)(=O)O)NC(=O)[C@H](CC(C)C)NC(=O)[C@@H](CC(C)C)NC(=O)[C@H](CCNCS(=O)(=O)O)NC1=O)[C@@H](C)O` (X3-[Dab(CH2SO3H)]T[Dab(CH2SO3H)][Dab][Dab(CH2SO3H)][dL]L[Dab(CH2SO3H)][Dab(CH2SO3H)]T; lactam 4-C) gave a max response of 5.78%. `Nc1ncnc2c1ncn2[C@@H]1O[C@H](COP(=O)(O)OP(=O)(O)OP(=O)(O)O)[C@@H](O)[C@H]1O` showed a max response of -2.1%. In the case of `Cc1cc(C(=O)NNCc2ccccc2)no1`, the max response is reported as -1.55%. In the case of `COC(=O)[C@H]1[C@H]2C[C@@H]3c4[nH]c5ccccc5c4CCN3C[C@H]2C[C@@H](OC(=O)c2cc(OC)c(OC)c(OC)c2)[C@@H]1OC`, the Potency is reported as 8.91 µM (active). With `CC(=O)N[C@@H](CC(=O)N[C@@H](CCC(=O)O)C(=O)O)C(=O)O` the max response was -4.86%. In the case of `COC(F)(F)C(Cl)Cl`, the max response is reported as 1.97%. In the case of `CC(=O)Oc1cc(C)c(OC(C)=O)c2ccccc12`, the Potency is reported as 6.31 µM (active). In the case of `CCOc1ccc(N=Nc2ccc(N)cc2N)cc1`, the max response is reported as 4.91%. `CC(NNC(=O)c1ccccc1)c1ccccc1` (stereo unspecified) showed a max response of -2.82%. In the case of `CCCCC(=O)O[C@]1(C(=O)CO)[C@H](C)C[C@H]2[C@@H]3CCC4=CC(=O)C=C[C@]4(C)[C@@]3(F)[C@@H](O)C[C@@]21C`, the max response is reported as 12.3%. `CO[C@@H]1[C@@H](O[C@@H]2O[C@H](C)[C@@H](O[C@H]3C[C@@](C)(O)[C@@H](O)[C@H](C)O3)[C@H](N(C)C)[C@H]2O)[C@@H](CC=O)C[C@@H](C)[C@@H](O[C@@H]2CC[C@H](N(C)C)[C@@H](C)O2)/C=C/C=C/C[C@@H](C)OC(=O)C[C@H]1O` gave a max response of 23.5%. Molecule `Cc1onc(-c2ccccc2)c1C(=O)N[C@@H]1C(=O)N2[C@@H]1SC(C)(C)[C@@H]2C(=O)O` has a max response of -0.392%. For `COc1ccc(C[C@H](N)C(=O)N[C@H]2[C@@H](O)[C@H](n3cnc4c(N(C)C)ncnc43)O[C@@H]2CO)cc1`, the Potency was 1.05 µM (active). `C[C@]12C=CC(=O)C=C1CC[C@@H]1[C@@H]2[C@@H](O)C[C@@]2(C)[C@H]1CC[C@]2(O)C(=O)COC(=O)CCC(=O)O` showed a max response of -8.44%. `COc1ccc(C[C@@H](C)NC[C@H](O)c2ccc(O)c(NC=O)c2)cc1` gave a max response of 19.6%. Molecule `C#CCOc1ccc2c(C)cc(=O)oc2c1` has a max response of 7.39%. Molecule `C[C@@H]1[C@H](O)[C@@H](C)/C=C/C=C\C=C\C=C\C=C\C=C\C=C\[C@H](O[C@@H]2O[C@H](C)[C@@H](O)[C@H](N)[C@@H]2O)C[C@@H]2O[C@](O)(C[C@@H](O)C[C@@H](O)[C@H](O)CC[C@@H](O)C[C@@H](O)CC(=O)O[C@H]1C)C[C@H](O)[C@H]2C(=O)O` (stereo in doubt) has a max response of 4.52%. `CCCC(=O)Nc1ncnc2c1ncn2[C@@H]1O[C@@H]2COP(=O)(O)O[C@H]2[C@H]1OC(=O)CCC` showed a max response of -2.66%. In the case of `CC(=O)Oc1c(C)cc(OCC(O)CNC(C)C)c(C)c1C` (stereo unspecified), the Potency is reported as 15.8 µM (active). For `O=C(O)C[C@H](O)C[C@H](O)/C=C/c1c(C2CC2)nc2ccccc2c1-c1ccc(F)cc1`, the max response was 4.27%. Work on `O=C(Nc1ccc(Br)cc1)c1cc(Br)c(Br)s1` yielded a max response of 1.98%. In the case of `CC(C)(C)C(=O)OCOC(=O)[C@@H]1N2C(=O)[C@@H](N=CN3CCCCCC3)[C@H]2SC1(C)C`, the max response is reported as 2.95%. In the case of `CN1Cc2c(N)cccc2C(c2ccccc2)C1` (stereo unspecified), the max response is reported as 14.6% and -4.23%. For `Nc1c(N=Nc2ccc(-c3ccc(N=Nc4cc(S(=O)(=O)O)c5ccccc5c4N)cc3)cc2)cc(S(=O)(=O)O)c2ccccc12`, the max response was 13.5%. `CC(=O)OCC(=O)[C@@]1(O)CC[C@H]2[C@@H]3C[C@H](C)C4=CC(=O)C=C[C@]4(C)[C@H]3[C@@H](O)C[C@@]21C` showed a max response of -1.15%. For `CCOc1cc2ncc(C#N)c(Nc3ccc(OCc4ccccn4)c(Cl)c3)c2cc1NC(=O)/C=C/CN(C)C`, the Potency was 23.5 µM (active).
